Test results as given in PubChem BioAssay (NCATS).
Where “and” joins values, the source holds several entries; their conditions need not be identical. Equal values may be shown once. Inconclusive results are not listed. Entries that show only a call come without a potency. A number with no mark means an inactive call. Calls of active or inactive are those of the source. Calls follow the shape of the dose curve; as a rule, active = well fitted curve in the direction sought with a large enough effect; inconclusive = small, poorly fitted or top-dose-only effect, or another doubt; inactive = no such curve, though single readings can be large; an effect the other way counts as inactive or inconclusive.

Experiment: qHTS of pediatric cancer cell lines to identify multiple opportunities for drug repurposing: Primary screen for U-2 OS cells (AID 1347096); also: nearly all actives have a fitted effect of over 50% in size
Conditions: U-2 OS viability, CellTiter-Glo luminescence, 48 h; series mostly up to 46 µM
Method in brief: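 Viability after 48 h compound treatment at 37C, 500-1,000 cells/well, read as ATP luminescence with CellTiter-Glo. Primary screens used 11-point (MIPE, 0.78 nM-46 µM) or 8-point (NPC, 0.59 nM-46 µM) final concentrations; follow-up screens used 11-point dilutions.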
For CN1C(C(=O)Nc2ccccn2)=C(O)c2sccc2S1(=O)=O, the Potency was “inactive”.
With Cc1cc2c(s1)Nc1ccccc1N=C2N1CCN(C)CC1 the Potency was “inactive”.
In the case of COc1cc(OC)c(C(=O)CCCN2CCCC2)c(OC)c1, the Potency is reported as “inactive”.
In the case of CC1=C(C(=O)O)N2C(=O)[C@@H](NC(=O)[C@H](N)C3=CCC=CC3)[C@H]2SC1, the Potency is reported as “inactive”.
For Nc1cc(C(Cl)=C(Cl)Cl)c(S(N)(=O)=O)cc1S(N)(=O)=O, the Potency was “inactive”.
For Nc1ccc(S(N)(=O)=O)cc1, the Potency was “inactive”.
For Clc1ccc2c(N3CCN(CCCN4CCN(c5ccnc6cc(Cl)ccc56)CC4)CC3)ccnc2c1, the Potency was “inactive”.

Experiment: qHTS of pediatric cancer cell lines to identify multiple opportunities for drug repurposing: Primary screen for Saos-2 cells (AID 1347097); also: nearly all actives have a fitted effect of over 40% in size; also: potency is read from the fitted curve at half-maximal effect
Conditions: Saos-2 viability, CellTiter-Glo ATP luminescence, 48 h; series mostly up to 46 µM
Method in brief: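 CRCs from 8- or 11-point titrations (lowest final 0.59 nM NPC, 0.78 nM MIPE). Cell viability: CellTiter-Glo after 48 h incubation, 15 min room-temperature development, luminescence imaging.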
With COC(=O)C1=C(C)NC(C)=C(C(=O)OC(C)C)C1c1cccc2nonc12 (stereo not given) the Potency was “inactive”.
For CC1(C)NC(=O)N(c2ccc([N+](=O)[O-])c(C(F)(F)F)c2)C1=O, the Potency was “inactive”.
With CC(C)(S)[C@@H](N)C(=O)O the Potency was “inactive”.
In the case of Cc1ncc([N+](=O)[O-])n1CC(C)O (stereo not given), the Potency is reported as “inactive”.
In the case of COc1ccccc1N1CCN(CCN(C(=O)C2CCCCC2)c2ccccn2)CC1, the Potency is reported as “inactive”.
For c1cnc2cc3c(cc2n1)C1CNCC3C1, the Potency was “inactive”.
For CCOC(=O)c1c(C)n(C)c2ccc(O)cc12, the Potency was “inactive”.
In the case of CCOc1cc(CC(=O)N[C@@H](CC(C)C)c2ccccc2N2CCCCC2)ccc1C(=O)O, the Potency is reported as “inactive”.
In the case of CC1Cc2ccccc2N1NC(=O)c1ccc(Cl)c(S(N)(=O)=O)c1 (stereo not given), the Potency is reported as “inactive”.
With O=C(OC1C[C@H]2CC[C@@H](C1)[N+]21CCCC1)C(O)(c1ccccc1)c1ccccc1 (stereo not given in full) the Potency was “inactive”.
In the case of CCCCC(CC)COC(=O)C(C#N)=C(c1ccccc1)c1ccccc1 (stereo not given), the Potency is reported as “inactive”.
With NNc1nncc2ccccc12 the Potency was “inactive”.
With Oc1ccc(OCc2ccccc2)cc1 the Potency was “inactive”.
For Cc1cc(C2CCCCC2)n(O)c(=O)c1, the Potency was 21.1 µM (active).
With COc1ccc2cc([C@H](C)C(=O)O)ccc2c1 the Potency was “inactive”.
For Nc1ncn([C@H]2C[C@H](O)[C@@H](CO)O2)c(=O)n1, the Potency was “inactive”.
In the case of COc1c2occc2cc2ccc(=O)oc12, the Potency is reported as “inactive”.
With C[Se]CCC(N)C(=O)O (stereo not given) the Potency was “inactive”.
With CC1(C)C(=O)N(CCN2CCC(C(=O)c3ccc(F)cc3)CC2)c2ccccc21 the Potency was “inactive”.
For CCCCCCCCCCCCCCCCCCCCCCO, the Potency was “inactive”.
In the case of O=C(NOCC1CC1)c1ccc(F)c(F)c1Nc1ccc(I)cc1Cl, the Potency is reported as 10.6 µM (active) and 16.6 µM (active).
With Cc1nc2n(c(=O)c1CCN1CCC(c3noc4cc(F)ccc34)CC1)CCCC2 the Potency was “inactive”.
With N=C(N)c1ccc2cc(OC(=O)c3ccc(N=C(N)N)cc3)ccc2c1 the Potency was “inactive”.
For CCN(CCO)CCCC(C)Nc1ccnc2cc(Cl)ccc12 (stereo not given), the Potency was “inactive”.
With CCN(CC)C(=S)SSC(=S)N(CC)CC the Potency was 13.2 nM (active) and 62.4 nM (active) and 211 nM (active).
For NC(=O)Cc1cccc(C(=O)c2ccccc2)c1N, the Potency was “inactive”.
In the case of Cc1ccc(NC(=O)c2ccc(CN3CCN(C)CC3)cc2)cc1Nc1nccc(-c2cccnc2)n1, the Potency is reported as “inactive”.
For O=C(O)c1cn(-c2ccc(F)cc2)c2cc(N3CCNCC3)c(F)cc2c1=O, the Potency was “inactive”.
For CN1C(C(=O)Nc2ccccn2)=C(O)c2sccc2S1(=O)=O, the Potency was “inactive”.
In the case of Cc1cc2c(s1)Nc1ccccc1N=C2N1CCN(C)CC1, the Potency is reported as “inactive”.
In the case of COc1cc(OC)c(C(=O)CCCN2CCCC2)c(OC)c1, the Potency is reported as “inactive”.
For CC1=C(C(=O)O)N2C(=O)[C@@H](NC(=O)[C@H](N)C3=CCC=CC3)[C@H]2SC1, the Potency was “inactive”.
In the case of Nc1cc(C(Cl)=C(Cl)Cl)c(S(N)(=O)=O)cc1S(N)(=O)=O, the Potency is reported as “inactive”.
For Nc1ccc(S(N)(=O)=O)cc1, the Potency was “inactive”.

Experiment: qHTS of pediatric cancer cell lines to identify multiple opportunities for drug repurposing: Primary screen for SK-N-SH cells (AID 1347098); also: nearly all actives have a fitted effect of over 65% in size; also: potency is read from the fitted curve at half-maximal effect;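 as to activity change, negative = cytotoxic: DMSO served as neutral control and bortezomib at 2.3 µM as positive control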
Conditions: SK-N-SH viability, CellTiter-Glo luminescence, 48 h; series mostly up to 57 µM
Method in brief: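 Cells (500-1,000/well) rested 5 h, then received compounds for 48 h; metabolically active cells were measured by CellTiter-Glo luminescence. Final concentrations spanned up to 46 µM (MIPE, 11-point) or 0.59 nM-46 µM (NPC, 8-point) in primary screens, 11-point in follow-ups.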
For CC1(C)NC(=O)N(c2ccc([N+](=O)[O-])c(C(F)(F)F)c2)C1=O, the Potency was “inactive”.
With CC(C)(S)[C@@H](N)C(=O)O the Potency was “inactive”.
With Cc1ncc([N+](=O)[O-])n1CC(C)O (stereo not given) the Potency was “inactive”.
For COc1cc2c(cc1OC)C1CC(=O)C(CC(C)C)CN1CC2 (stereo not given), the Potency was “inactive”.
For NS(=O)(=O)c1cc(C(=O)O)c(NCc2ccco2)cc1Cl, the Potency was “inactive”.
For COc1ccccc1N1CCN(CCN(C(=O)C2CCCCC2)c2ccccn2)CC1, the Potency was “inactive”.
With Cc1cc(=O)oc2cc(O)ccc12 the Potency was “inactive”.
In the case of CNC[C@@H](O)[C@@H](O)[C@H](O)[C@H](O)CO, the Potency is reported as “inactive”.
With c1cnc2cc3c(cc2n1)C1CNCC3C1 the Potency was “inactive”.
With CCOC(=O)c1c(C)n(C)c2ccc(O)cc12 the Potency was “inactive”.
For CCOc1cc(CC(=O)N[C@@H](CC(C)C)c2ccccc2N2CCCCC2)ccc1C(=O)O, the Potency was “inactive”.
In the case of CC1Cc2ccccc2N1NC(=O)c1ccc(Cl)c(S(N)(=O)=O)c1 (stereo not given), the Potency is reported as “inactive”.
For NNc1nncc2ccccc12, the Potency was “inactive”.
In the case of Oc1ccc(OCc2ccccc2)cc1, the Potency is reported as “inactive”.
For Cc1cc(C2CCCCC2)n(O)c(=O)c1, the Potency was 1.09 µM (active).
For COc1ccc2cc([C@H](C)C(=O)O)ccc2c1, the Potency was “inactive”.
For Nc1ncn([C@H]2C[C@H](O)[C@@H](CO)O2)c(=O)n1, the Potency was “inactive”.
In the case of COc1c2occc2cc2ccc(=O)oc12, the Potency is reported as “inactive”.
In the case of C[Se]CCC(N)C(=O)O (stereo not given), the Potency is reported as “inactive”.
In the case of O=C(NOCC1CC1)c1ccc(F)c(F)c1Nc1ccc(I)cc1Cl, the Potency is reported as 19.4 µM (active).
For Cc1nc2n(c(=O)c1CCN1CCC(c3noc4cc(F)ccc34)CC1)CCCC2, the Potency was “inactive”.
In the case of N=C(N)c1ccc2cc(OC(=O)c3ccc(N=C(N)N)cc3)ccc2c1, the Potency is reported as “inactive”.
For CCN(CCO)CCCC(C)Nc1ccnc2cc(Cl)ccc12 (stereo not given), the activity change, negative = cytotoxic was -2.15% [at 6 µM].
In the case of CCN(CC)C(=S)SSC(=S)N(CC)CC, the Potency is reported as 0.114 µM (active).
With NC(=O)Cc1cccc(C(=O)c2ccccc2)c1N the Potency was “inactive”.
For Cc1ccc(NC(=O)c2ccc(CN3CCN(C)CC3)cc2)cc1Nc1nccc(-c2cccnc2)n1, the Potency was 34.4 µM (active).
In the case of O=C(O)c1cn(-c2ccc(F)cc2)c2cc(N3CCNCC3)c(F)cc2c1=O, the Potency is reported as “inactive”.
With CN1C(C(=O)Nc2ccccn2)=C(O)c2sccc2S1(=O)=O the Potency was “inactive”.
With Cc1cc2c(s1)Nc1ccccc1N=C2N1CCN(C)CC1 the Potency was “inactive”.
With COc1cc(OC)c(C(=O)CCCN2CCCC2)c(OC)c1 the Potency was “inactive”.
In the case of CC1=C(C(=O)O)N2C(=O)[C@@H](NC(=O)[C@H](N)C3=CCC=CC3)[C@H]2SC1, the Potency is reported as “inactive”.
With Nc1cc(C(Cl)=C(Cl)Cl)c(S(N)(=O)=O)cc1S(N)(=O)=O the Potency was “inactive”.
In the case of Nc1ccc(S(N)(=O)=O)cc1, the Potency is reported as “inactive”.
In the case of Clc1ccc2c(N3CCN(CCCN4CCN(c5ccnc6cc(Cl)ccc56)CC4)CC3)ccnc2c1, the Potency is reported as “inactive”.
